SMILES strings stand for the structures. Records with an inconclusive call do not appear. A number with no mark means an inactive call. Calls of active or inactive are those of the source. Calls come from the whole dose curve.

The values that follow come from PubChem BioAssay (NCATS).
Potency is the fitted concentration of half-maximal effect.

The nature of the assay: A High-Content qHTS Against Drug Library for the Identification of Small Molecules that Inhibit DYT1 Early Onset Primary Dystonia-Associated Cell Pathology (AID 1645839). Particulars: HEK293 Flp-In EGFP-delE TorsinA, punctate imaging, 48 h; series mostly up to 46.1 µM; % pathology change, negative = correction: at the top concentration. The essentials:
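Flp-In T-REx 293 cells with tetracycline-inducible EGFP-delE hTOR1A (WT EGFP-hTOR1A as reference), 800 cells/well; compound added with tetracycline, 48 h at 37 C. Fixed, permeabilized cells imaged; %pathology (punctate TorsinA) primary, cell count counterscreen.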
A general note: qHTS replaces the single test concentration by a dilution series.
As for `NCCCC[C@H](N[C@@H](CCc1ccccc1)C(=O)O)C(=O)N1CCC[C@H]1C(=O)O`, the “% pathology change, negative = correction” value (“% pathology change” below) is -1.67%. The same measure, in the same setting: for `CC(C)(C(=O)c1cccnc1)c1cccnc1` the value was 13.9%; for `CC1(C)O[C@@H]2C[C@H]3[C@@H]4CCC5=CC(=O)CC[C@]5(C)[C@@]4(F)[C@@H](O)C[C@]3(C)[C@]2(C(=O)CCl)O1`, -16.2%.

Regarding `C[C@H](O)C(=O)Nc1c(I)c(C(=O)NC(CO)CO)c(I)c(C(=O)NC(CO)CO)c1I`, the “% pathology change” value is 10.4%. Same read-out and setting: for `CCCCCCCCCCCCCCNCCO` the value was 1.72%.

As to `OC(CCN1CCCCC1)(c1ccccc1)c1ccccc1`, the “% pathology change” value was 3.89%. On the same count and under the same terms, for `COc1cc2c(cc1OC)C(C(C(=O)N(CCc1ccc(OC)c(OC)c1OC)CCc1ccc(OC)c(OC)c1OC)c1ccccc1)=NCC2` (centres undefined) the value was -26.8%; for `NC(=O)CC[C@@H]1NC(=O)[C@H](Cc2ccccc2)NC(=O)[C@H](Cc2ccc(O)cc2)NC(=O)CCSSC[C@@H](C(=O)N2CCC[C@H]2C(=O)N[C@@H](CCCN=C(N)N)C(=O)NCC(N)=O)NC(=O)[C@H](CC(N)=O)NC1=O`, 6.43%. Turning to `Nc1ccc(/C=C/c2ccc(N)cc2S(=O)(=O)O)c(S(=O)(=O)O)c1`, the % pathology change, negative = correction is 12.8% [at 0.369 µM]. Same read-out and setting: for `O=c1ccc2ccccc2o1` the value was 7.65%; for `CN(C)CC/C=C1/c2ccccc2COc2ccc(CC(=O)O)cc21`, 10.8%. As for `Cc1c(C)n(Cc2ccccc2)c2ccc(C(=O)OCCN(C)C)cc12`, the Potency was 11.2 µM (active).

As for `CCOC(=O)c1cccc(N)c1`, the “% pathology change” value was 17.4%. As to `COc1cc(/C=C/C(=O)O[C@H]2CC[C@]34C[C@]35CC[C@]3(C)[C@@H]([C@H](C)CCC=C(C)C)CC[C@@]3(C)[C@@H]5CC[C@H]4C2(C)C)ccc1O`, the “% pathology change” value is 8.88%. On the same count and under the same terms, with `CCCCS(=O)(=O)N[C@@H](Cc1ccc(OCCCCC2CCNCC2)cc1)C(=O)O` the figure was -5.23%. For the compound `NC(CS)C(=O)O` (centres undefined), the “% pathology change” value was 16.4%.

On to `CC(C)COC(=O)c1ccc(N)cc1`, for which the “% pathology change” value is -13.1%. `CN1CCN(C(c2ccccc2)c2ccccc2)CC1`: the “% pathology change” value was -4.68%. `CCOC(=O)COc1ccc2c(C)c(CCN(CC)CC)c(=O)oc2c1Cl`: the “% pathology change” value was -13%. As to `O=C1OCCN1/N=C/c1ccc([N+](=O)[O-])o1`, the “% pathology change” value was -0.9%. On the same count and under the same terms, with `O=C1[C@H]2CCCC[C@H]2C(=O)N1CCCCN1CCN(c2nsc3ccccc23)CC1` the figure was -5.45%; with `Cc1cccn2c(=O)c(-c3nnn[nH]3)cnc12`, -1.54% [at 19.1 µM]; with `CC[C@@H](CO)NCCN[C@@H](CC)CO`, 10.7%. Still for that read-out and setting: for `NC(=O)c1cc[n+](CC2=C(C(=O)[O-])N3C(=O)[C@@H](NC(=O)Cc4cccs4)[C@H]3SC2)cc1` the value was -1.9%.
